PLK1 PBD inh – inhibitors of human Plk1 polo box domain binding; Plk1 PBD phosphopeptide binding, fluorescence polarization; inhibition, %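 (tested at about 20 µM)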; AID 693; P53350; hit rate 0.13% among 97,000; in the data active means inhibition above about 34%, passing the limit was not always enough
CYP2C19 inh – blocks human cytochrome P450 2C19; P33261; hit rate 21% among 96,000; inhibition, % at 5 µM; CYP2C19 Supersomes, luciferin-H EGE luminescence, 30 min;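 active means CYP2C19 inhibition above a set limit at 5 µM in the primary screen, cut at about 50% in these data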;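 further: plate controls were negative control wells for no effect and 2.5 mM tranylcypromine positive control for full effect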
CYP2C9 activ – increases human cytochrome P450 2C9 activity | recombinant CYP2C9, luciferin-H conversion, luminescence; active compounds read high; factor 1 = untreated enzyme, 0 = blocked | activation factor at 5 µM | hit rate 1.4% among 96,000 | AID 1024;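 active means activation factor of 2 or more for CYP2C9 at a 5 µM dose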;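 further: 0 = sulfaphenazole-blocked wells and 1 = vehicle-only wells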
Target sequence (P11712 whole entry, looked up): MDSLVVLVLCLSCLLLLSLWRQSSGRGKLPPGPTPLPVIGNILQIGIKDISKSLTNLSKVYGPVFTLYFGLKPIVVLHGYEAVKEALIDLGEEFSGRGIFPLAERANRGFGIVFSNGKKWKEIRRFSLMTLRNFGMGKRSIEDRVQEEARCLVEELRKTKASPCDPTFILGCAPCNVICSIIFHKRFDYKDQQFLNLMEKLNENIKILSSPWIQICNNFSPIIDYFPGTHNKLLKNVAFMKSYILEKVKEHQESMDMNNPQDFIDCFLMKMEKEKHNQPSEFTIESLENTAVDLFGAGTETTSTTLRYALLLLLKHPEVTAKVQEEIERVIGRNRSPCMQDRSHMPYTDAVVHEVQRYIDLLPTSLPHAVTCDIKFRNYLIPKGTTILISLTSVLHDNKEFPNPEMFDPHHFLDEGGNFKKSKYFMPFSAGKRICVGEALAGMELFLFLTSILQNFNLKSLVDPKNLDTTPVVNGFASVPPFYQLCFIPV
PLK1 kinase inh – blocks human PLK1 kinase activity. hit rate 0.53% among 97,000. recombinant PLK1 kinase, TR-FRET peptide phosphorylation. P53350. AID 619. inhibition, % at 10 µM;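 active means inhibition of 50% or more in the single-concentration screen; inactive means inhibition below 50%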;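 further: 0% = DMSO max control and 100% = H-89 dihydrochloride min control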
CYP2C19 activ – increases human CYP2C19 enzyme activity; P33261; activation factor at 5 µM; 96,000 tested, under 10 active; AID 1025; recombinant CYP2C19, luciferin-H EGE luminescence; active compounds read high; 0 = fully inhibited enzyme, 1 = untreated enzyme;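 active means activation factor of at least 2 at 5 µM in the primary screen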;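 further: 0 = wells with 2.5 mM tranylcypromine and 1 = vehicle-only wells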
CYP2C9 inhib – human CYP2C9 inhibition | P11712 | CYP2C9 Supersomes, luciferin-H conversion, luminescence | inhibition, % at 5 µM | hit rate 20% among 96,000 | AID 777;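 active means blocking of liver enzyme CYP2C9 beyond about 50% at 5 µM, limit read from the data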
Numbers without * were called inactive. An excerpt weighted towards active compounds, which were near 28% of everything screened.

Screening Cc1onc(-c2ccccc2Cl)c1C(=O)Nc1ccc(-n2nncc2-c2ccco2)cc1 returned PLK1 PBD inh -12.4, CYP2C19 inh 99.4*, CYP2C9 activ 0.1, PLK1 kinase inh 2.5, CYP2C19 activ 0 and CYP2C9 inhib 92.8*.
`Cc1cc(C)cc(NC(=O)N2CCCC2C(=O)Nc2ccc(-n3cnnn3)cc2)c1` (configuration not stated) gave PLK1 PBD inh -6.2, CYP2C19 inh 83.0*, CYP2C9 activ 1, PLK1 kinase inh -18.9, CYP2C19 activ 0.2 and CYP2C9 inhib 4.4.
Clc1ccc(Cn2cccc2C2=NCCO2)cc1 was read as PLK1 PBD inh -3.3, CYP2C19 inh 66.9*, CYP2C9 activ 0.7, PLK1 kinase inh -4.6, CYP2C19 activ 0.3 and CYP2C9 inhib 34.8.
For COC(=O)c1sc(NC(C)=O)c(C(=O)OC)c1C the results were PLK1 PBD inh 8.0, CYP2C19 inh -3.4, CYP2C9 activ 1, PLK1 kinase inh -10.8, CYP2C19 activ 1 and CYP2C9 inhib 1.8.
Screening O=C(NC1CCCc2ccccc21)C1CCN(S(=O)(=O)c2cccc3nonc23)CC1 (configuration not stated) returned PLK1 PBD inh -11.1, CYP2C19 inh 7.1, CYP2C9 activ 1.6, PLK1 kinase inh -6.4, CYP2C19 activ 0.9 and CYP2C9 inhib -55.3.
O=C(NC1CCSC1=O)c1cccc(C(=O)NC2CCSC2=O)c1 (configuration not stated) was read as PLK1 PBD inh -2.7, CYP2C19 inh 5.5, CYP2C9 activ 0.9, PLK1 kinase inh 6.2, CYP2C19 activ 0.9 and CYP2C9 inhib 5.4.
For Cc1ccccc1CSc1nnc(NC(=O)C2COc3ccccc3O2)s1 (configuration not stated) the results were PLK1 PBD inh -3.9, CYP2C19 inh 10.4, CYP2C9 activ 0.9, PLK1 kinase inh 5.7, CYP2C19 activ 0.9 and CYP2C9 inhib 13.0.
`CC(C)CCN1C(=O)CCC1(C)C(=O)NC1CCCCCC1` (configuration not stated) gave PLK1 PBD inh -21.9, CYP2C19 inh 20.2, CYP2C9 activ 0.9, PLK1 kinase inh -1.7, CYP2C19 activ 0.8 and CYP2C9 inhib 11.2.
For Cc1csc2nc(CSc3ccc(Cl)cc3)cn12 the results were PLK1 PBD inh -1.5, CYP2C19 inh 72.7*, CYP2C9 activ 3.6*, PLK1 kinase inh -17.4, CYP2C19 activ 0.3 and CYP2C9 inhib -260.8.
For CC(C)CC(=O)Nc1ccc2oc(-c3ccncc3)nc2c1 the results were PLK1 PBD inh 2.1, CYP2C19 inh 51.7*, CYP2C9 activ 0.3, PLK1 kinase inh -7.3, CYP2C19 activ 0.5 and CYP2C9 inhib 69.2*.
For O=C(c1ccccc1F)N1CCc2ccccc21 the results were PLK1 PBD inh -5.6, CYP2C19 inh 61.5*, CYP2C9 activ 3.5*, PLK1 kinase inh 1.6, CYP2C19 activ 0.4 and CYP2C9 inhib -250.3.
For COc1ccc(-c2nnc(SC(C)C(=O)Nc3c(C)n(C)n(-c4ccccc4)c3=O)o2)cc1 (configuration not stated) the results were PLK1 PBD inh -9.2, CYP2C19 inh 2.7, CYP2C9 activ 0.9, PLK1 kinase inh -3.7, CYP2C19 activ 1 and CYP2C9 inhib 7.0.
Screening CC(=O)Nc1ccccc1C(=O)N1CCc2ccccc21 returned PLK1 PBD inh 0.3, CYP2C19 inh 15.9, CYP2C9 activ 1.2, PLK1 kinase inh -7.9, CYP2C19 activ 0.8 and CYP2C9 inhib -17.6.
`O=C(CC(O)(c1ccccc1)C(F)(F)F)c1cccs1` (configuration not stated) gave PLK1 PBD inh -22.5, CYP2C19 inh 44.3, CYP2C9 activ 0.8, PLK1 kinase inh -1.8, CYP2C19 activ 0.6 and CYP2C9 inhib 21.6.
Screening O=C(NCc1ccc2c(c1)OCO2)c1cccc(S(=O)(=O)N2CCCCC2)c1 returned PLK1 PBD inh 19.0 and PLK1 kinase inh -9.2.
`COC(=O)c1cc(NC(=O)CCc2c(C)nc3ncnn3c2C)cc(C(=O)OC)c1` gave PLK1 PBD inh 4.0, CYP2C19 inh 11.7, CYP2C9 activ 0.8, PLK1 kinase inh -1.3, CYP2C19 activ 0.9 and CYP2C9 inhib 19.3.
`O=C(COc1ccc(S(=O)(=O)NC2CCCCC2)cc1)Nc1ccc2c(c1)OCCO2` gave PLK1 PBD inh -9.1, CYP2C19 inh 44.3, CYP2C9 activ 0.2, PLK1 kinase inh -1.8, CYP2C19 activ 0.6 and CYP2C9 inhib 80.3*.
`CC(C)(C)C(=O)NC(NC(=S)Nc1sc2c(c1C#N)CCCC2)C(Cl)(Cl)Cl` (configuration not stated) gave PLK1 PBD inh 7.9, CYP2C19 inh -11.9, CYP2C9 activ 0.7, PLK1 kinase inh -9.3, CYP2C19 activ 1.1 and CYP2C9 inhib 29.2.
Screening O=c1[nH]c(=O)n(Cc2ccco2)c2c1C(C(F)(F)F)(C(F)(F)F)N=C(CCC1CCCCC1)N2 returned PLK1 PBD inh -5.3, CYP2C19 inh 25.3, CYP2C9 activ 0.7, PLK1 kinase inh -12.9, CYP2C19 activ 0.7 and CYP2C9 inhib 31.7.
